Our source for the Potency values is PubChem BioAssay AID651768 (National Center for Advancing Translational Sciences (NCATS), 2012).

Screen size: about 360,000 compounds; about 1,700 (0.47%) were called active. A call without a number means that no potency is given here. About 2% were inconclusive and are not listed. Calls come from the whole dose curve; as a rule, active = well fitted inhibition curve with a large enough effect; inconclusive = small, poorly fitted or top-dose-only effect; inactive = no such curve, though single readings can be large or run the other way. Only a selection was taken, and actives are over-represented in it overall.
Potency is the fitted concentration of half-maximal effect.

Sequence of Bifunctional 3'-5' exonuclease/ATP-dependent helicase WRN (Homo sapiens) (Q14191 whole entry, looked up): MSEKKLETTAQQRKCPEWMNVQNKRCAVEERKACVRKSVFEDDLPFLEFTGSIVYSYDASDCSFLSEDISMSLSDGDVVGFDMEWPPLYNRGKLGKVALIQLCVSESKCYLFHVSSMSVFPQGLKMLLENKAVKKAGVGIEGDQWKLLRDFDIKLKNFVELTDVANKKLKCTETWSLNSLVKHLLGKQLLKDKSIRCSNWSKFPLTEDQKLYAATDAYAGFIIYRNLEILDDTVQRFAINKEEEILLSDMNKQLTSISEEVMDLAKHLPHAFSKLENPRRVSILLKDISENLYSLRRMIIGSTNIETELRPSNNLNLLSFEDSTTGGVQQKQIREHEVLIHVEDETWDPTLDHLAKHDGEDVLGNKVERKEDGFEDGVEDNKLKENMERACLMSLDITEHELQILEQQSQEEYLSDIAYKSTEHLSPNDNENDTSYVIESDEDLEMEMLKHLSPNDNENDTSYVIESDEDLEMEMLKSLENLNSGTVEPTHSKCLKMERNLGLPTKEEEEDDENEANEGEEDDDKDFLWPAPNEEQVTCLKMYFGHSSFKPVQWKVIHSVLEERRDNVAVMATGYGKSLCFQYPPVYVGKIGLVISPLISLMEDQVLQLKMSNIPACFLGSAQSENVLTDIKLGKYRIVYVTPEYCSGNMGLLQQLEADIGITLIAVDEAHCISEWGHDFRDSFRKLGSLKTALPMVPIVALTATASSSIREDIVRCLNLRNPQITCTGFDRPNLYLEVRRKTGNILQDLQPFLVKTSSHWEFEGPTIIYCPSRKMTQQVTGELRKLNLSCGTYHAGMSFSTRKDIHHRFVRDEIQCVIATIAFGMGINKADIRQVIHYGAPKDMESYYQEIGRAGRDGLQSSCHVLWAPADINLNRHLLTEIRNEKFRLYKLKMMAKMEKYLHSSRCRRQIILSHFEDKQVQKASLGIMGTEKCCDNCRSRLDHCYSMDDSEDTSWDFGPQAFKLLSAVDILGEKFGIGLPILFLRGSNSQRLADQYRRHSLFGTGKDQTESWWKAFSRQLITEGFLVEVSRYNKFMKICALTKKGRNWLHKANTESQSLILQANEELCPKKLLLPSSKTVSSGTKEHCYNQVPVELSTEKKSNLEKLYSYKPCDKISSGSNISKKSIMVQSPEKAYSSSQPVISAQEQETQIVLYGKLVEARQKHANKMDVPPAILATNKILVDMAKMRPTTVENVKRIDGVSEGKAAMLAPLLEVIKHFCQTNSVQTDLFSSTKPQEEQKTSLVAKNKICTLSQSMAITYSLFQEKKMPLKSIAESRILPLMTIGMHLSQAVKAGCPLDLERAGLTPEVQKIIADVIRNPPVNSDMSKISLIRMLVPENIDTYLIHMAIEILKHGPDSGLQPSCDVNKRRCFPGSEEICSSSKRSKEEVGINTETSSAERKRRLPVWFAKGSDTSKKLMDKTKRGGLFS

This assay concerns the target Bifunctional 3'-5' exonuclease/ATP-dependent helicase WRN (Homo sapiens) (UniProt Q14191). Put plainly: qHTS for Inhibitors of WRN Helicase. Note: nearly all actives have a fitted effect of over 55% in size. Conditions: WRN helicase unwinding, fluorescent forked duplex, kinetic; series mostly up to 114 µM. The text has this:
Inhibition of DNA repair is proposed as a strategy for combating cancer. Synthetic lethality is an approach that exploits preexisting DNA repair deficiencies in certain tumors to develop inhibitors of DNA repair pathways that compensate for the tumor-associated DNA repair deficiency. Because helicases play critical roles in the DNA damage response and in DNA repair, particularly in actively dividing and replicating cells, characterization of synthetic lethal relationships of DNA helicases may be of value in developing improved anticancer treatment strategies; moreover, small molecules that specifically target a given DNA helicase may be useful for understanding its role in cellular nucleic acid metabolism. The goal of this project is to identify small molecule, non-covalent chemical inhibitors of the Werner syndrome (WS) helicase (WRN), which plays an important role in cell proliferation, the replication stress response, and DNA repair. […] The WRN gene product that is defective in the chromosomal instability disorder has DNA helicase and exonuclease activities and interacts with a number of nuclear proteins to maintain genomic stability. We will employ an optimized high-throughput screening assay that utilizes a fluorescence intensity modulation scheme with a fluorophore and quencher positioned near one another within a duplex deoxyoligonucleotide that contains a single forked structure. After a high-throughput screen of the ~350,000-member Molecular Libraries Small Molecule Repository (MLSMR) collection, followed by data analysis and hit selection, a panel of confirmatory, as well as secondary and ternary, assays will be employed to identify high-confidence WRN inhibitors. Structure-activity relationships will be investigated for the top candidate inhibitor series through medchem expansion. These are the results of the primary screening campaign against the MLSMR. NIH Chemical Genomics Center [NCGC] NIH Molecular Libraries Probe Centers Network [MLPCN] MLPCN Grant: MH096530 Assay Submitter (PI): Robert Brosh, National Institute of Aging
Three muL of reagents (buffer in columns 3 and 4 as negative controls; WRN at 20 nM final concentration in columns 1 and 2 as positive controls; columns 5-48 as test reactions) will be dispensed into a 1536-well Greiner black plate via solenoid-valve based nanoliter dispensers. Compounds (23 nL each in columns 5-48) and control (23 nL each in column 2 as dose-response) will be transferred via a Kalypsys pintool equipped with a 1536-pin array. Plates will be incubated for 15 min at room temperature, and then 1 µL of substrate (100 nM forked duplex oligonucleotide and 2 mM ATP final concentrations) will be added to start reaction, and plate will be transferred into a ViewLux high-throughput CCD imager where reaction progress is measured in kinetic mode using standard red-fluorescence optics (excitation filter 525 nm, emission filter 598 nm).
For the molecule `CCOC(=O)COc1cc(OCC(=O)OCC)c2c(=O)cc(-c3ccccc3)oc2c1`, the Potency result was “inactive”. For `C#CCOCCOCCOCCNc1nc(N2CCN(C(=O)[C@H](CCCCN)n3cc([C@@H](N)C(C)CC)nn3)CC2)nc(N2CCN(C(=O)[C@H](Cc3ccc(O)cc3)n3cc([C@@H](N)C(C)CC)nn3)CC2)n1` (some centres not stated) the value was “inactive”. Take `COC(=O)[C@]1(Cc2ccccc2)N[C@H](CN(C)S(=O)(=O)c2ccc(OC(F)(F)F)cc2)[C@@H]2C(=O)N(C)C(=O)[C@@H]21`: the Potency result is “inactive”. Take `COc1ccc(C(C)=O)cc1COC(=O)Cn1cnc2ccccc2c1=O`: the Potency result was “inactive”. As for `CCC(=O)Nc1c(C)n[nH]c1C`, the Potency entry is “inactive”. `N#Cc1c(C(F)(F)F)cc(-c2cccs2)nc1N1CCCCC1`: the Potency result is “inactive”.

On to `O=C(Nc1ccc(OC(F)(F)F)cc1)c1ccc2c(c1)no[n+]2[O-]`, for which the Potency result is “inactive”. Regarding `Cc1ccc(/C=C(\C#N)C(=O)Nc2cccc3ncccc23)o1`, the Potency is 20 µM (active). As to `COc1cc(/C=C/C(=O)OCC(=O)NC(=O)NCc2ccccc2)ccc1OCC#N`, the Potency result is “inactive”.

Regarding `O=C(NCCCn1ccnc1)C(=O)c1cn(CC(=O)N2CCCCCC2)c2ccccc12`, the Potency result is “inactive”.

For the molecule `CC[C@]12c3[nH]c4ccc(OC)cc4c3CCN1C(=O)C(CC(=O)NCCN1CCOCC1)C[C@@H]2C(=O)N1CCN(C(=O)C2CC2)CC1` (some centres not stated), the Potency result is “inactive”. Regarding `CC1=C/C(=N\OS(=O)(=O)c2ccccc2)C=CC1=O`, the Potency is 31.6 µM (active). Turning to `Cc1cc(=O)oc2cc(OC(C)C(=O)NCCc3ccc(S(N)(=O)=O)cc3)ccc12` (configuration not stated), the Potency entry is “inactive”. As for `CC(=O)Nc1cncc(-c2ccccc2CO)n1`, the Potency entry was “inactive”.

For the molecule `Cn1cnnc1SCC(=O)Nc1ccc(N2CCOCC2)cc1`, the Potency entry was “inactive”.

Take `Nc1[nH]c(=S)nc2nc(-c3ccccc3)c(-c3ccccc3)nc12`: the Potency result is “inactive”.

With `CCOC(=O)N1CCC(N2Cc3cccc(C(=O)Nc4ccc(S(=O)(=O)N(CC)CC)cc4)c3C2=O)CC1`, the Potency result was “inactive”. The entry for `Cc1cccc(C(=O)NNC(=O)CSc2nnc(C(C)C)n2C)c1` is “inactive”; for `CC(NC(=O)C(=O)NN=C1CCC(C(C)(C)C)CC1)c1ccccc1` (configuration not stated) it is “inactive”. `CCN(CC)CCNCC(=O)Nc1ccc(Oc2ccccc2)cc1`: the Potency entry is “inactive”. Take `CCN(CC)CC(=O)Nc1sc2c(c1C(=O)c1ccccc1C)CCC2`: the Potency entry is “inactive”. As to `COc1ccc(NC(=O)C(c2ccncc2)n2c(=O)c(-c3cc4ccccc4[nH]3)nc3ccccc32)cc1` (configuration not stated), the Potency result is “inactive”.

For the molecule `CC(C)C1N=C2c3ccccc3N=C(SCC(=O)c3ccc(O)c(O)c3)N2C1=O` (configuration not stated), the Potency is 17.8 µM (active). On to `Cc1nnc(SCC(=O)Nc2ncc3c(n2)CC(C)(C)CC3=O)s1`, for which the Potency entry was “inactive”. On to `O=C(CCN1CCc2ccccc2C(O)(c2ccccc2)C1)c1ccc2c(c1)OCCO2` (configuration not stated), for which the Potency is 31.6 µM (active). `COC(=O)[C@@]12C[C@@H](CC(=O)NCCCCc3ccccc3)C(=O)N(CCc3ccc(OC)c(OC)c3)C1=CCC(C)(C)C2`: the Potency result is “inactive”.

Turning to `CC(O)CN(Cc1ccc(Cl)cc1)CC(C)O` (configuration not stated), the Potency result was “inactive”. For `COc1cccc(/C=N/NC(=O)C(=O)N2CCCC2)c1` the value was “inactive”; for `O=C(NC1=CC(=O)c2ccccc2C1=O)c1ccccc1`, “inactive”; for `CCC1OC(C2CC2)CC2=C1C(=O)OC(C)(C)O2` (configuration not stated), “inactive”. Consider `CC(C)c1ccc2c(c1)c(SC(C)(C)C)c(CC(C)(C)C(=O)O)n2Cc1ccc(Cl)cc1`, for which the Potency was 50.1 µM (active).

`O=c1ccc2c(-c3ccccc3S(=O)(=O)O)c3ccc(O)c(O)c3oc-2c1O`: the Potency is 0.212 µM (active). For `CC(C(=O)NC1CCS(=O)(=O)C1)N1C(=O)/C(=C/c2ccc(Cl)cc2)SC1=S` (configuration not stated) the value was “inactive”; for `O=C(Nc1ccc(S(=O)(=O)N2CCOCC2)cc1)C1CCN(S(=O)(=O)c2ccc(Cl)cc2)CC1`, “inactive”; for `COc1cccc2c1C(=O)c1c(O)c3c(c(O)c1C2=O)CC(O)(C(C)=NNC(=O)c1ccc(Cl)c(Cl)c1)CC3OC1CC(N)C(O)C(C)O1` (configuration not stated), 31.6 µM (active). The entry for `C#CCOCCOCCOCCNc1nc(N2CCN(C(=O)C(Cc3ccc(O)cc3)n3cc(C(N)CC(C)C)nn3)CC2)nc(N2CCN(C(=O)C(Cc3ccc(O)cc3)n3cc(C(N)C(C)CC)nn3)CC2)n1` (configuration not stated) is “inactive”; for `CCc1nnc(NC(=O)c2cc(S(=O)(=O)N3CCCCC3)ccc2C)s1` it is “inactive”; for `O=C(CSC1=Nc2ccccc2C2=NC(c3ccccc3)C(=O)N12)NCC1CCCO1` (configuration not stated) it is “inactive”.

As to `CC(C)NC(=S)Nc1cccc2cnccc12`, the Potency entry is “inactive”.

For the molecule `Cc1ccc2nc(-c3ccncc3)cc(C(=O)Nc3ccc(OC(F)F)cc3)c2c1`, the Potency was 44.7 µM (active).

Regarding `O=C(O)C1C2C=CC(C2)C1C(=O)N1CCN(CCO)CC1` (configuration not stated), the Potency entry was “inactive”.

In the case of `CCN1CCC(O)(/C=C/c2ccc(C)cc2)C(C(=O)/C=C/c2ccc(C)cc2)C1` (configuration not stated), the Potency is 14.1 µM (active).
